Experimental data from the supplement of paper PMC10849652.
The full data set covers some 8,800 targets. This sample favours those with a hit. About 0.5% of all pairs of compound and target were hits. Unmarked numbers belong to inactive results.

Legend:
Experiment in all cases: log2 fold change, soluble protein after heating vs DMSO (PISA); higher = thermal stabilisation; K562 lysate, 10 uM; active = over 0.2 and 3.5 SD of the protein, either way, in both replicates (recomputed)
[1] = compound: CCCS(=O)(=O)Nc1ccc(F)c(C(=O)c2c[nH]c3ncc(-c4ccc(Cl)cc4)cc23)c1F [vemurafenib]
Outline: (§1)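 To prepare the extract, K562 pellets were dounce-homogenised in PBS pH 7.4 with 1 mM MgCl2, giving crude material at 1 mg/mL protein. This was treated with 10 μM compound for 30 min, then heated in aliquots for 3 min over 48°C-58°C before pooling and addition of NP-40 to 0.5% at 4°C. Centrifugation at 21,000xg for 90 min left soluble protein in the supernatant, which TMTpro 16plex LC-MS/MS quantified with equalised channel sums. Results are log-two fold changes in thermal stability compared with solvent controls, from duplicates.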

[2] = compound: CCCS(=O)(=O)Nc1ccc(F)c(C(=O)c2c[nH]c3ncc(Cl)cc23)c1F
Outline: as §1

[3] = compound: CCN(CCCOc1ccc2c(Nc3cc(CC(=O)Nc4cccc(F)c4)[nH]n3)ncnc2c1)CCOP(=O)(O)O [barasertib]
Outline: as §1

[4] = compound: CC[C@@H]1C(=O)N(C)c2cnc(Nc3ccc(C(=O)NC4CCN(C)CC4)cc3OC)nc2N1C1CCCC1
Outline: as §1

[5] = compound: CC[C@@H]1C(=O)N(C)c2cnc(Nc3ccc(C(=O)N[C@H]4CC[C@H](N5CCN(CC6CC6)CC5)CC4)cc3OC)nc2N1C(C)C [volasertib]
Outline: as §1

[6] = compound: CCn1c(C(=O)N(C2CC2)C2CC2)cc2c3c(ncn3C)c(Nc3cc(C)n(C)n3)nc21
Outline: as §1

[7] = compound: CCn1cc(-c2ccnc3[nH]c(-c4cccc(CN(C)C)c4)cc23)c(-c2ccc(NC(=O)N(C)C)cc2)n1
Outline: as §1

[8] = compound: CN1CCC(CNc2ccc3ncc(-c4cccc(OC(F)(F)F)c4)n3n2)CC1
Outline: as §1

[9] = compound: CN1CCN(CCOc2cc(OC3CCOCC3)c3c(Nc4c(Cl)ccc5c4OCO5)ncnc3c2)CC1 [saracatinib]
Outline: as §1

[10] = compound: CN1CCN(c2nc(C3=C(c4c[nH]c5ccccc45)C(=O)NC3=O)c3ccccc3n2)CC1 [sotrastaurin]
Outline: as §1

[11] = compound: CN1CC[C@H](c2c(O)cc(O)c3c(=O)cc(-c4ccccc4Cl)oc23)[C@H](O)C1 [alvocidib]
Outline: as §1

[12] = compound: CN1CCc2c(c3ccccc3n2Cc2ccc(C(=O)NO)cc2)C1 [Tubastatin A]
Outline: as §1

[13] = compound: CNC(=O)C1=CC=CC=C1NC2=NC(=NC=C2Cl)NC3=C(C=C(C=C3)N4CCOCC4)OC
Outline: as §1

[14] = compound: CNC(=O)c1ccc(Nc2ncc(C(F)(F)F)c(NCc3nccnc3N(C)S(C)(=O)=O)n2)cc1 [defactinib]
Outline: as §1

[15] = compound: CNc1nc(-c2ccc3c(N)n[nH]c3c2)cc(N2C[C@@H](C(=O)NC3CCCCC3)CC[C@H]2C)n1
Outline: as §1

[16] = compound: COC(=O)N[C@@H](C)CNc1nccc(-c2cn(C(C)C)nc2-c2cc(Cl)cc(NS(C)(=O)=O)c2F)n1 [encorafenib]
Outline: as §1

[17] = compound: COC(=O)[C@H](CCSC)NC(=O)C1=C(C=C(C=C1)NC[C@H](CS)N)C2=CC=CC=C2
Outline: as §1

[18] = compound: COc1cc(Nc2ncc3c(n2)-c2ccc(Cl)cc2C(c2c(F)cccc2OC)=NC3)ccc1C(=O)O [alisertib]
Outline: as §1

[19] = compound: COc1cc2nc(-c3cc(F)ccc3O)nc(N[C@@H]3CNC[C@H]3C(C)(C)O)c2cc1OC
Outline: as §1

[20] = compound: COc1cc2ncnc(Nc3ccc(F)c(Cl)c3)c2cc1OCCCN1CCOCC1 [gefitinib]
Outline: as §1

Chain of UniProt Q9UQE7 (Q9UQE7 whole entry, looked up): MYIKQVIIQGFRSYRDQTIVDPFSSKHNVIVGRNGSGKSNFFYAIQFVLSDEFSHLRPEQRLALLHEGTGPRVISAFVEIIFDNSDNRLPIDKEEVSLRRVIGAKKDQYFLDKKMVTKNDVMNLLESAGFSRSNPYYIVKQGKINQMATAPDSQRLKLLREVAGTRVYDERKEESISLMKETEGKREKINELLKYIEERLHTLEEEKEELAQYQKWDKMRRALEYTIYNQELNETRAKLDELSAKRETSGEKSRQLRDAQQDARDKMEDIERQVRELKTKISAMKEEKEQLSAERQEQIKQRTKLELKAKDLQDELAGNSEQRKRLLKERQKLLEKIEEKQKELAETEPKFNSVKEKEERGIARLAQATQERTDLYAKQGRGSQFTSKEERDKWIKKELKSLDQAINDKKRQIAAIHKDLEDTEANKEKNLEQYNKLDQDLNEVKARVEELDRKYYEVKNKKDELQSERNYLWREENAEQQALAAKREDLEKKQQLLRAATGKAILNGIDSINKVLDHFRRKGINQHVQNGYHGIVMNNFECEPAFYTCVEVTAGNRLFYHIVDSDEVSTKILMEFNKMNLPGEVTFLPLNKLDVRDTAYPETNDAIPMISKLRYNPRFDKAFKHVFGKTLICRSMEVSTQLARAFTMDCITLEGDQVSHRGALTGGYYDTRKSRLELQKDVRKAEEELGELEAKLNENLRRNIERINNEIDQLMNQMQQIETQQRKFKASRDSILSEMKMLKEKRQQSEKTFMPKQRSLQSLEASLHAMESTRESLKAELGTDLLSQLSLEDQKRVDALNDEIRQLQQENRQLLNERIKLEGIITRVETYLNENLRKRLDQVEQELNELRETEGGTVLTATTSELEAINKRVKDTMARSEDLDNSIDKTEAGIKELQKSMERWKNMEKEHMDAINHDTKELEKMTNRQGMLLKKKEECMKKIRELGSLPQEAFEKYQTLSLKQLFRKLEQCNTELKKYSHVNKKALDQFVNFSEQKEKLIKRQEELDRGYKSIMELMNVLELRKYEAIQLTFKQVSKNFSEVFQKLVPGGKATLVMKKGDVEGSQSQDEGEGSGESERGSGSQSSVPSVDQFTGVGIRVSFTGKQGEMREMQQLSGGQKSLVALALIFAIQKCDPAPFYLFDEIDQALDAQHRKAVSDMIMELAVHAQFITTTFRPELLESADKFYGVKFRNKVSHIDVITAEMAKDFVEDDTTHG
Chain of UniProt O95347 (O95347 whole entry, looked up): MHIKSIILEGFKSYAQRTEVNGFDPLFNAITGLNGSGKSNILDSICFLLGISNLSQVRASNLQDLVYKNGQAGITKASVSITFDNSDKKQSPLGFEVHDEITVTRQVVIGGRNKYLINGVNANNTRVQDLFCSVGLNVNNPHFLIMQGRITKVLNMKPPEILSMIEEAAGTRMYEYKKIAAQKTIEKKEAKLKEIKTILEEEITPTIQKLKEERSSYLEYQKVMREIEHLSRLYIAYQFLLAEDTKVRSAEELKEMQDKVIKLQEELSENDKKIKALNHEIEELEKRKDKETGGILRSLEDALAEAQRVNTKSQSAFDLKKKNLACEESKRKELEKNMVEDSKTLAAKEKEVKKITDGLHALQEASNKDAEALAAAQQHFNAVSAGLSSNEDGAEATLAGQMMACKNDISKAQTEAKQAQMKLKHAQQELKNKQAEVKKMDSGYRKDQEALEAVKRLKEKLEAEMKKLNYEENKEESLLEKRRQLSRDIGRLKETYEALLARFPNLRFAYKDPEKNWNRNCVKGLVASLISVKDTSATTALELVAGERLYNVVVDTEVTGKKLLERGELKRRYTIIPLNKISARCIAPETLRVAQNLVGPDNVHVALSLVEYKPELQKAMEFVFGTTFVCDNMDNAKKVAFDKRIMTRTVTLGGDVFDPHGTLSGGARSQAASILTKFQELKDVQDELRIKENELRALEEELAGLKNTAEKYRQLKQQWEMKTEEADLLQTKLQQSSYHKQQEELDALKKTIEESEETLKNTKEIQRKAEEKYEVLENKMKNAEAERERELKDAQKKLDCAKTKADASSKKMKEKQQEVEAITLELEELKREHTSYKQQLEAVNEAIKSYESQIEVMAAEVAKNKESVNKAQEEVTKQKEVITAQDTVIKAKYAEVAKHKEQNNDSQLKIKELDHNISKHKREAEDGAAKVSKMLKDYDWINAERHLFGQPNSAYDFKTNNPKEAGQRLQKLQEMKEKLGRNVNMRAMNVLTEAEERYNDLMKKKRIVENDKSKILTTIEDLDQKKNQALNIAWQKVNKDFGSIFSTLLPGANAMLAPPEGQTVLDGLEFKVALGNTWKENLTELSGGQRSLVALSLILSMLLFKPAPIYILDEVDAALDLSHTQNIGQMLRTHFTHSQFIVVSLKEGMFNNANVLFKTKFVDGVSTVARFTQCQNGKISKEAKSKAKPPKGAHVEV
Chain of UniProt Q13242 (Q13242 whole entry, looked up): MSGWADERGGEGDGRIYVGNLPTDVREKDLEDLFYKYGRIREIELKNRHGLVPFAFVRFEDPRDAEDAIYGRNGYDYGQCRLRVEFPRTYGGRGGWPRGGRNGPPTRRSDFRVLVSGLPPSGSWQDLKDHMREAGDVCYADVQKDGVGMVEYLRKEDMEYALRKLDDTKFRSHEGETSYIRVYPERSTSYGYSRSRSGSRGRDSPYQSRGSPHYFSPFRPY
Chain of UniProt Q14849 (Q14849 whole entry, looked up): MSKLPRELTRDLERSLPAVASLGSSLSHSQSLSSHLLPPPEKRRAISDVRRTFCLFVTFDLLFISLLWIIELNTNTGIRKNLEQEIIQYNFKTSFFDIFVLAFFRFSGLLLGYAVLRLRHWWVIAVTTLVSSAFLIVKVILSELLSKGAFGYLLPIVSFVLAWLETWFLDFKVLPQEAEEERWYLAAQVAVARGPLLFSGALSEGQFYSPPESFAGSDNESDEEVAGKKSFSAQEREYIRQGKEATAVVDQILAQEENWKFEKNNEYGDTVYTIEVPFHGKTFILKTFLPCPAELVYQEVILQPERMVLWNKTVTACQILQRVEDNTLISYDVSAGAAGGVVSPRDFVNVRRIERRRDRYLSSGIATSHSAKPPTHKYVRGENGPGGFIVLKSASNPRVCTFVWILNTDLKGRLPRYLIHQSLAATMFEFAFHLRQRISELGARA
Chain of UniProt Q9C0B7 (Q9C0B7 whole entry, looked up): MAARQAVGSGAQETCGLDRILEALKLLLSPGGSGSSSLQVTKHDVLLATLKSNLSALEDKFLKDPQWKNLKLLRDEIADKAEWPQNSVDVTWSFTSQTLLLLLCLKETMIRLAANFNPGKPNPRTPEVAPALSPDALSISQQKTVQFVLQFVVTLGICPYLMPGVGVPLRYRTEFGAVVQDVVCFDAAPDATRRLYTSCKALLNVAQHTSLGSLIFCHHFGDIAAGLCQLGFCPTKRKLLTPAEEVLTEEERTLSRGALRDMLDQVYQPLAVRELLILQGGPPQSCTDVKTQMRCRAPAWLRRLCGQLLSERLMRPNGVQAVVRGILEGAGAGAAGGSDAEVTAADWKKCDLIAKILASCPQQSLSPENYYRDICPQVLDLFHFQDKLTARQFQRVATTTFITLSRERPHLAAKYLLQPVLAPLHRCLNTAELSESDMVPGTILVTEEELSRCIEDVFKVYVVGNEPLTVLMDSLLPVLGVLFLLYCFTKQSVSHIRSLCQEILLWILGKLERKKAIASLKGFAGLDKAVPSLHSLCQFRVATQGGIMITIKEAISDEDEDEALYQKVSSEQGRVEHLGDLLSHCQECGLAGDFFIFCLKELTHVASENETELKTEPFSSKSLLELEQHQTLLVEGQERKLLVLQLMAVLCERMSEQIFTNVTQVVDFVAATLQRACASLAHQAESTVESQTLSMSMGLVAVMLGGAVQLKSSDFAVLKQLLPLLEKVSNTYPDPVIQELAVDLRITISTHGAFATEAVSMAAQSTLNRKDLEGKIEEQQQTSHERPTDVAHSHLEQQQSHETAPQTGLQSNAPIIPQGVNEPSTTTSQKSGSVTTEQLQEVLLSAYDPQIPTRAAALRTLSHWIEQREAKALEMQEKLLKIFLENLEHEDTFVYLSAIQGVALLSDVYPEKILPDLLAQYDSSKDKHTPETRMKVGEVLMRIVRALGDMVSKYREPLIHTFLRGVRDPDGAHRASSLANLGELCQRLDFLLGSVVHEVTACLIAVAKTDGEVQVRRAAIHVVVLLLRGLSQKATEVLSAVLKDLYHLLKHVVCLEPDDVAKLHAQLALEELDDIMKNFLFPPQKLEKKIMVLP
Chain of UniProt Q92844 (Q92844 whole entry, looked up): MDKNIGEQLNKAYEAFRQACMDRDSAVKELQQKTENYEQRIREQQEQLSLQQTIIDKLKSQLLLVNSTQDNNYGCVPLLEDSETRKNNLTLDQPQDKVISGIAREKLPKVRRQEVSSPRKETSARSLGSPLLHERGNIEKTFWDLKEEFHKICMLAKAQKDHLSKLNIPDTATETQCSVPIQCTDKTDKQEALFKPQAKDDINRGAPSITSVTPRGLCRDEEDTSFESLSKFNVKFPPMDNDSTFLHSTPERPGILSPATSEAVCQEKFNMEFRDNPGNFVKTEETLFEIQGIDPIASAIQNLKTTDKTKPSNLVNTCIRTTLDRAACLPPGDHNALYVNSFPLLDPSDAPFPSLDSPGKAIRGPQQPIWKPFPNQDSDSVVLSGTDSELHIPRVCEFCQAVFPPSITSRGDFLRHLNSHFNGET
Chain of UniProt Q86XK3 (Q86XK3 whole entry, looked up): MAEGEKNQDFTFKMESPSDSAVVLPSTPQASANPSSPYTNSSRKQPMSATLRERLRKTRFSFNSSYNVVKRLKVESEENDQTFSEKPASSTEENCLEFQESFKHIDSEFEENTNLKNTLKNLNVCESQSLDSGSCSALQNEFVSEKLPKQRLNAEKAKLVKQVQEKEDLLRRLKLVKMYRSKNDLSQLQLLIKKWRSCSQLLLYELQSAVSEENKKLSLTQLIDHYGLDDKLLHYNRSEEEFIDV
Chain of UniProt P62316 (P62316 whole entry, looked up): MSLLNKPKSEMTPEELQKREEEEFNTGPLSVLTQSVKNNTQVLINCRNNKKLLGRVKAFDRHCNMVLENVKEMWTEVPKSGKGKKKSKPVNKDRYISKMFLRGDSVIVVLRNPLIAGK

Target | log2 fold change [1] | log2 fold change [2] | log2 fold change [3] | log2 fold change [4] | log2 fold change [5] | log2 fold change [6] | log2 fold change [7] | log2 fold change [8] | log2 fold change [9] | log2 fold change [10] | log2 fold change [11] | log2 fold change [12] | log2 fold change [13] | log2 fold change [14] | log2 fold change [15] | log2 fold change [16] | log2 fold change [17] | log2 fold change [18] | log2 fold change [19] | log2 fold change [20]
TANGO6 (UniProt Q9C0B7) | 0.062 | -0.113 | 0.036 | 0.023 | 0.042 | -0.054 | -0.187 | 0.121 | -0.011 | 0.081 | -0.094 | -0.031 | -0.005 | -0.047 | 0 | -0.024 | -0.009 | -0.022 | 0.027 | 0.117
STK26 (UniProt Q9P289) | 0.021 | -0.008 | -0.009 | -0.032 | -0.064 | 0.037 | -0.045 | -0.048 | -0.02 | 0.006 | 0.027 | -0.041 | 0.003 | 0.008 | -0.06 | 0.001 | 0.009 | -0.004 | 0.022 | -0.016
SMC2 (UniProt O95347) | 0.002 | 0.007 | -0.001 | -0.033 | -0.047 | -0.002 | 0.134 | -0.121 | 0.005 | 0.014 | 0.039 | -0.087 | -0.004 | -0.003 | -0.022 | -0.005 | 0.047 | 0.005 | 0.003 | -0.003
SH3GL1 (UniProt Q99961) | -0.002 | -0.01 | -0.019 | 0.044 | -0.004 | 0.018 | 0.044 | -0.022 | 0.011 | -0.03 | 0.017 | -0.109 | 0.01 | 0.03 | -0.003 | -0.02 | -0.042 | -0.011 | 0.009 | 0.002
SPAG5 (UniProt Q96R06) | -0.007 | 0.04 | 0.025 | -0.016 | -0.004 | -0.01 | -0.004 | -0.174 | 0.004 | 0.009 | -0.019 | -0.119 | 0.031 | 0.008 | 0.003 | 0.071 | -0.081 | -0.01 | -0.017 | 0.019
SPATA5 (UniProt Q8NB90) | 0.015 | 0.005 | 0.02 | -0.021 | -0.068 | 0.011 | -0.024 | -0.052 | -0.001 | 0.007 | 0.033 | -0.101 | 0.007 | 0.029 | 0.085 | 0.04 | 0.008 | 0.025 | 0.004 | -0.024
SLC27A4 (UniProt Q6P1M0) | -0.042 | 0.127 | -0.015 | -0.028 | -0.106 | 0 | -0.066 | -0.008 | -0.023 | 0.083 | -0.019 | -0.021 | -0.009 | -0.157 | -0.062 | 0.135 | 0.006 | 0.039 | 0.062 | -0.067
SRSF9 (UniProt Q13242) | -0.104 | 0.009 | 0.049 | -0.05 | -0.029 | 0.03 | -0.006 | -0.029 | -0.021 | -0.064 | -0.021 | -0.165 | 0.002 | -0.054 | -0.044 | 0 | -0.084 | -0.013 | -0.017 | -0.022
TANK (UniProt Q92844) | 0.023 | 0.004 | 0.007 | -0.026 | -0.02 | 0.004 | 0.18 | -0.054 | 0.01 | 0 | 0.066 | -0.043 | 0.25 | 0.044 | 0.068 | -0.006 | -0.309 (active) | -0.006 | -0.024 | -0.047
SPNS1 (UniProt Q9H2V7) | 0 | 0.036 | -0.004 | 0.154 | -0.004 | -0.097 | -0.014 | 0.064 | -0.006 | 0.02 | -0.118 | 0.034 | 0.06 | 0.095 | -0.03 | 0.019 | -0.031 | 0.047 | 0.019 | -0.015
SNW1 (UniProt Q13573) | 0.019 | 0.01 | -0.019 | 0.07 | -0.021 | 0 | 0.191 | -0.037 | 0.016 | -0.037 | 0.023 | 0.051 | 0.02 | 0.006 | 0.073 | 0.02 | -0.119 | 0.014 | -0.003 | -0.03
SNRPD2 (UniProt P62316) | -0.008 | -0.019 | 0.001 | 0.058 | 0.033 | 0.018 | -0.083 | 0.051 | -0.021 | 0.011 | -0.054 | 0.027 | -0.003 | -0.019 | 0.021 | 0.005 | -0.027 | 0.014 | 0.029 | -0.02
STARD3 isoform 3 (UniProt Q14849) | 0.029 | 0.054 | 0.051 | 0.289 | 0.18 | -0.031 | -0.122 | 0.02 | -0.091 | -0.016 | -0.037 | 0.079 | 0.004 | -0.019 | 0.068 | -0.029 | 0.055 | -0.007 | -0.059 | 0.081
SMC3 (UniProt Q9UQE7) | -0.018 | 0.004 | -0.004 | 0.008 | -0.013 | 0.003 | 0.041 | -0.018 | -0.011 | -0.016 | -0.009 | 0.006 | 0.003 | 0.002 | -0.036 | -0.007 | 0.002 | 0.005 | -0.013 | -0.005
TAF9 (UniProt Q16594) | -0.028 | -0.092 | -0.001 | -0.031 | 0.063 | 0.002 | 0.238 (active) | -0.006 | 0.056 | -0.001 | 0.032 | -0.026 | 0.014 | -0.03 | -0.004 | 0.099 | -0.041 | 0.004 | 0.038 | 0.084
SFR1 isoform 2 (UniProt Q86XK3) | -0.031 | -0.037 | 0.024 | 0.028 | 0.022 | 0.013 | -0.087 | -0.119 | -0.04 | 0.085 | -0.014 | -0.003 | -0.009 | -0.155 | -0.005 | 0.014 | -0.007 | 0.004 | -0.007 | -0.03
